# TDP1 cell noCPT: qHTS for Inhibitors of human tyrosyl-DNA phosphodiesterase 1 (TDP1): qHTS in cells in absence of CPT | Potency, µM (top dose mostly 46.2 µM), without a hit: at the top dose activity change, negative = growth inhibition, most hits filed as inhibitors | 420,000 tested, 15% active | DT40 Tdp1-/- hTDP1 cells, no CPT, ATP luminescence, 48 h; further: potency means the concentration at half of the fitted maximal effect; nearly all actives have a fitted effect of over 55% in size
#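 No-CPT arm: Tdp1-/-;hTDP1 DT40 cells (400/well) plus compounds, incubated ≥48 hr at 37 °C. Readout CellTiter-Glo luminescence.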
# HT1080-NT tox: kills 2HG-producing HT-1080-NT fibrosarcoma cells | HT-1080-NT fibrosarcoma viability, CellTiter-Glo ATP luminescence, 48 h | Potency, µM (titrated, usually from 46.1 µM), for the others: at the top dose activity, negative = less viability, hits mostly cytotoxic | 360,000 tested, 1.6% active | AID 686970;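 further: NT is the 2HG producing partner of a matched IDH1 knockdown line; potency means the concentration at half of the fitted maximal effect; 0% = DMSO-treated cells and -100% = media-only wells without cells; nearly all actives have a fitted effect of over 55% in size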
#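 750 cells/well, RPMI + 5% FBS; 2 h settle, compound pin-transfer, 48 h at 37 degrees C. CellTiter-Glo 10 min RT, luminescence. Normalized to DMSO and media-only wells.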
# IL1B secr inh: inflammasome signaling inhibition, IL-1 beta readout. THP-1 LPS/ATP IL-1B secretion, AlphaLISA, 16 h; hits give low values. activity change, % at 57.5 µM. 360,000 tested, 4.7% active. AID 743279; in the data active means activity change below about -50%; inconclusive means mostly about -30% to -49%
#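 THP-1 cells pretreated 1 hr with compounds (up to 57.5 uM final), then stimulated with LPS (250 ng/mL final) plus ATP (1.25 mM final); secreted IL-1B measured by AlphaLISA after 16 hr, decreased signal indicating inhibition.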
# TDP1 cell CPT: DT40-hTDP1 cell growth loss with CPT; chicken DT40 Tdp1-/-;hTDP1 cells + 20 nM CPT, ATP luminescence, 48 h; Potency, µM (highest dose often 46.2 µM), for the others: at the top dose activity change, negative = growth inhibition, usual class: inhibitors; 420,000 tested, 12% active; AID 686979; further: potency means the concentration at half of the fitted maximal effect; nearly all actives have a fitted effect of over 55% in size
#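 Chicken DT40 Tdp1-/- cells complemented with human TDP1, 400 cells/well, exposed to compounds plus 20 nM camptothecin for at least 48 h at 37 C; viability read as ATP content by CellTiter-Glo luminescence.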
# HT1080 IDH1KD tx: kills HT-1080 cells with IDH1 knockdown; Potency, µM (highest dose often 46.1 µM), without a hit: top-dose activity, negative = toxicity, usual class: cytotoxic; 360,000 tested, 2% active; HT-1080 IDH1 knockdown viability, ATP luminescence, 48 h;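 further: potency means the concentration at half of the fitted maximal effect; 0% = DMSO wells and -100% = cell-free medium wells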
#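 After a 2 h attachment period, IDH1KD HT-1080 cells took pin-transferred compound for 48 h at 37 °C; ATP-based luminescence after 10 min room-temperature reagent incubation reported viability.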
# Numbers without * were called inactive; ? = inconclusive; · = not tested or not shown. Compounds with a hit are over-represented: about 19% of the library has one in this group of screens. Unless noted, the call rests on the fitted dose curve; in most records, active means well fitted curve in the direction sought with a large enough effect; inconclusive means small, poorly fitted or top-dose-only effect, or another doubt; inactive means no such curve, though single readings can be large; an effect the other way counts as inactive or inconclusive. Unless noted, on the % scale 0 is the no-effect control and ±100 the full control effect.
SMILES,TDP1 cell noCPT,HT1080-NT tox,IL1B secr inh,TDP1 cell CPT,HT1080 IDH1KD tx
O=C(NN=C1CCCC1)c1cc(Cl)cc(Cl)c1O,12%,-1%,8,-9%,0%
Cc1ccc(Cn2cc(CN3CC(N4CCCCC4)CS3(=O)=O)nn2)cc1 (stereo not drawn),-21%,17%,19,-13%,7%
COc1ccc(CCNC(=O)c2cc(-c3ccc(C)cc3)nc3n[nH]c(-c4ccc(F)cc4)c23)cc1OC,-23%,·,·,-16%,·
Cc1nc([N+](=O)[O-])cn1-c1ccc([N+](=O)[O-])cc1,-3%,·,·,14%,·
COc1ccc(-n2c(C)nc3c(cnn3-c3ccc(C)c(C)c3)c2=O)cc1,15µM*,-5%,-7,23µM*,3%
C[C@]12c3[nH]c4ccccc4c3CCN1C(=O)C(CC(=O)NCc1cccc(C(F)(F)F)c1)C[C@@H]2C(=O)N1CCOCC1 (stereo partly drawn),?,1%,?,?,-3%
CC1CCN(c2oc(-c3cccs3)nc2S(=O)(=O)c2ccc(Cl)cc2)CC1,13µM*,·,·,?,·
CC(=O)Cc1nsc(NC(=O)c2ccc(-c3cccc(Cl)c3)o2)n1,16µM*,-23%,-29,16µM*,?
CCOC(=O)c1cc2[nH]c3ccccc3c2[n+](-c2ccc([N+](=O)[O-])cc2)c1C,?,-15%,0,?,-25%
CCc1ccc(NC(=O)CC2C(=O)N(c3cccc(OC)c3)C(=O)N2C2CCCC2)cc1 (stereo not drawn),?,·,·,16µM*,·
CC(=O)Nc1ccc(S(=O)(=O)Nc2c(C)n(C)n(-c3ccccc3)c2=O)cc1,-14%,11%,8,-1%,9%
COc1cccc(CN(C)C(=O)c2cc(-c3ccc(F)cc3)nc3ccccc23)c1,21µM*,-8%,-29,21µM*,-5%
CN(Cc1ccccc1)c1ccc(-c2nc(-c3ccccn3)no2)cc1[N+](=O)[O-],18µM*,·,·,?,·
CCc1ccc(NC(=O)c2ccc(F)c(S(=O)(=O)N(C)C3CCCCC3)c2)cc1,21µM*,·,·,?,·
CCC(C)(C)NC(=O)C(c1ccc(C)cc1)N(Cc1ccco1)C(=O)CCC(=O)Nc1nccs1 (stereo not drawn),?,0%,-17,?,9%
CCC[C@@H](CN1CCC[C@H]1CN1C(N)=NC[C@@H]1Cc1ccccc1)N1C[C@@H]([C@H](C)CC)N(CCCC2CCCC2)C1=N,8.2µM*,?,-96*,10µM*,?
Cc1ccc(OCC(=O)Nc2ccc(-c3nc4ccccc4o3)cc2)c(C)c1,-14%,·,·,-18%,·
Clc1ccc(-c2csc(=Nc3cccnc3)n2CCCn2ccnc2)cc1Cl,15µM*,-25%,-88*,23µM*,-23%
O=C(CN1C(=O)NC2(CCCCC2)C1=O)NCCCSc1ccccc1,-3%,0%,14,-1%,-1%
Cc1ccc(-c2noc(CCC(=O)Nc3cccc(C#N)c3)n2)cc1,18µM*,-27%,-5,?,-26%
COc1ccc(NC2CCCN(C(=O)c3ccc4[nH]c(C)c(C)c4c3)C2)cc1 (stereo not drawn),-15%,-1%,-2,?,0%
CCOC(=O)c1nccnc1C(=O)Nc1ccc(C(F)(F)F)cc1,0%,3%,-21,4%,1%
CCc1nc2ccc(C(=O)N(C)CCN(C)C)cn2c1N(CC)C(=O)NCCc1ccccc1,-10%,23%,3,-13%,22%
CC(=O)c1ccc(NC(=S)N2CCN(c3cccc(Cl)c3)CC2)cc1,?,-15%,-24,?,5%
